“And” between values parts separate entries of the source, which are not always exact repeats. Identical values can stand only once. Results filed as inconclusive are left out. A call without a number means that no potency is given here. More than one record can exist for a structure, and the calls need not agree. The source made the active and inactive calls. Calls come from the whole dose curve; as a rule, active = well fitted curve in the direction sought with a large enough effect in the repeat runs; inconclusive = weak or mixed curves; inactive = no such curve, though single readings can be large; an effect the other way counts as inactive or inconclusive.
Key:
[1] = A CellTox Green Cytotoxicity Assay to monitor cytotoxicity in HepG2 cells - 0 hour (AID 1224882); note: nearly all actives have a fitted effect of over 35% in size
Outline: (§1)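 Using 1536-well format, dye-containing HepG2 suspension was seeded, allowed 5 h at 37 C/5% CO2, dosed by pintool with compounds, positive and negative controls, and imaged for fluorescence across 40 h.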

[2] = A CellTox Green Cytotoxicity Assay to monitor cytotoxicity in HepG2 cells - 32 hour (AID 1224883); note: nearly all actives have a fitted effect of over 50% in size; note: potency is the fitted concentration of half-maximal effect
Outline: as §1

[3] = qHTS RealTime-Glo MT Cell Viability Assay in HepG2 cells - 16 hour (AID 1224885); note: nearly all actives have a fitted effect of over 50% in size; note: potency is the fitted concentration of half-maximal effect
Outline: (§2)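 Compound treatment began 5 h after plating HepG2 cells (600/well) with NanoLuc luciferase and prosubstrate. Plates stayed at 37 C for 40 h; luminescence was captured at six time points, 0 h through 40 h.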

[4] = qHTS RealTime-Glo MT Cell Viability Assay in HEK293 cells - 24 hour (AID 1224886); note: nearly all actives have a fitted effect of over 50% in size; note: potency is the fitted concentration of half-maximal effect
Outline: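 Quantitative high-throughput screen of the Tox21 10K library in HEK293: cells and RealTime-Glo reagents plated together, compound added at 5 h, luminescence monitored through 40 h at 37 C.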

[5] = qHTS RealTime-Glo MT Cell Viability Assay in HEK293 cells - 8 hour (AID 1224887); note: nearly all actives have a fitted effect of over 50% in size; note: potency is the fitted concentration of half-maximal effect
Outline: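 Viable HEK293 cells reduce a cell-permeant prosubstrate; the product diffuses out and is consumed by NanoLuc in the medium to give light. Compounds went in after a 5 h incubation and plates were read over the treatment course.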

[6] = A CellTox Green Cytotoxicity Assay to monitor cytotoxicity in HEK293 cells - 16 hour (AID 1224888); note: nearly all actives have a fitted effect of over 35% in size; note: potency is the fitted concentration of half-maximal effect
Outline: (§3)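 Fluorescence intensity, read at 0, 8, 16, 24, 32 and 40 h of compound treatment, reflected dye binding to DNA of dead HEK293 cells; compounds (23 nL, DMSO) were added 5 h after plating cells with reagent.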

[7] = qHTS RealTime-Glo MT Cell Viability Assay in HepG2 cells - 0 hour (AID 1224889); note: nearly all actives have a fitted effect of over 50% in size; note: potency is the fitted concentration of half-maximal effect
Outline: as §2

[8] = A CellTox Green Cytotoxicity Assay to monitor cytotoxicity in HepG2 cells - 8 hour (AID 1224890); note: nearly all actives have a fitted effect of over 45% in size; note: potency is the fitted concentration of half-maximal effect
Outline: as §1

[9] = A CellTox Green Cytotoxicity Assay to monitor cytotoxicity in HEK293 cells - 8 hour (AID 1224884); note: nearly all actives have a fitted effect of over 35% in size; note: potency is the fitted concentration of half-maximal effect
Outline: as §3

[10] = qHTS assay to identify small molecule antagonists of the estrogen receptor alpha (ER-alpha) signaling pathway using the BG1 cell line in the presence of 0.1 nM 17-beta-estradiol - cell viability counter screen (AID 1259241); note: nearly all actives have a fitted effect of over 40% in size; note: potency is the fitted concentration of half-maximal effect
Outline: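 Live-cell protease activity (CellTiter-Fluor fluorescence, 30 min) was read in the same wells after VM7Luc4E2 cells had been exposed to compounds with 0.1 nM 17beta-estradiol for 22 hr at 37C.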

Row | SMILES | Potency [1] | Potency [2] | Potency [3] | Potency [4] | Potency [5] | Potency [6] | Potency [7] | Potency [8] | Potency [9] | Potency [10]
1 | CCCCCCCCCCCCOC(=O)c1cc(O)c(O)c(O)c1 | inactive | 48.8 µM (active) and 54.9 µM (active) | 48.8 µM (active) and 49 µM (active) | 4.35 µM (active) and 3.89 µM (active) | 7.73 µM (active) and 6.17 µM (active) | 54.7 µM (active) and 43.6 µM (active) | inactive | 48.8 µM (active) and 21.9 µM (active) |  | 
2 | Cc1ccc2ccc3cccc4ccc1c2c34 | inactive | inactive | inactive |  | inactive | inactive | inactive | inactive | inactive | inactive
3 | CC(=O)OC(OC(C)=O)c1ccc([N+](=O)[O-])o1 | inactive | 55.9 µM (active) |  | 44.4 µM (active) | 39.6 µM (active) |  | inactive | inactive | inactive | 55.4 µM (active)
4 | CCCOc1sc(C(=O)N2CCC(c3cc(CN)ccc3F)CC2)c(C)c1Br | inactive | 17.9 µM (active) | 22.5 µM (active) |  | 17.9 µM (active) | 35.7 µM (active) |  | 40 µM (active) | 40 µM (active) | 
5 | CC(C)(C)c1cc(/C=C2\SC(=N)NC2=O)cc(C(C)(C)C)c1O | inactive | 43.6 µM (active) |  |  |  |  | inactive | 49 µM (active) | inactive | inactive
6 | CC(C)(C)CC(C)(C)c1ccccc1O | inactive | 27.7 µM (active) | inactive |  | 34.9 µM (active) | 39.1 µM (active) | inactive |  | 39.1 µM (active) | inactive
7 | CN(C)c1ccc(N=NS(=O)(=O)O)cc1 | inactive | inactive |  |  | 34.5 µM (active) | inactive |  | inactive | inactive | 
8 | C=CC(=O)OCC(O)COc1ccccc1 (configuration not stated) | inactive | inactive |  | inactive | inactive | inactive | inactive | inactive | inactive | inactive
9 | CO[C@H]1C=CO[C@@]2(C)Oc3c(C)c(O)c4c(O)c(cc(O)c4c3C2=O)NC(=O)/C(C)=C\C=C/[C@H](C)[C@H](O)[C@@H](C)[C@@H](O)[C@@H](C)[C@H](OC(C)=O)[C@@H]1C | inactive | inactive | inactive |  |  | inactive |  | inactive | inactive | 27.5 µM (active)
10 | CC(=O)c1ccccc1N | inactive | inactive | inactive |  |  | inactive | inactive | inactive | inactive | inactive
11 | CN(Cc1cc(Br)cc(Br)c1N)C1CCCCC1 | inactive | 12 µM (active) | inactive |  |  |  | inactive |  | inactive | inactive
12 | Cc1c(-c2ccc(O)cc2)n(Cc2ccc(OCCN3CCCCCC3)cc2)c2ccc(O)cc12 | inactive | 10.7 µM (active) | 23.9 µM (active) | 2.68 µM (active) | 2.39 µM (active) | 23.9 µM (active) | inactive |  |  | 
13 | Cc1c(C)n(Cc2ccccc2)c2ccc(C(=O)OCCN(C)C)cc12 | inactive | 23.9 µM (active) |  |  | inactive | inactive | inactive |  | inactive | inactive
14 | CCC(C)C(=O)OC (configuration not stated) | inactive | inactive | inactive |  | inactive | inactive |  | inactive | inactive | inactive
15 | CCCCCCCCCC(=O)N(C)C | inactive | inactive | inactive |  | inactive |  | inactive | inactive | inactive | inactive
16 | CCCCCCCCCCCCCCNCCO | inactive | 7.56 µM (active) | 19 µM (active) |  | 23.9 µM (active) | 21.3 µM (active) |  |  | 21.3 µM (active) | inactive
17 | O=C1NC2CCCCN2C12CCN(CCCN1c3ccccc3CCc3ccc(Cl)cc31)CC2 (configuration not stated) | inactive | 23.9 µM (active) |  | 8.49 µM (active) | 6.01 µM (active) |  | inactive |  | inactive | 
18 | CC1=C(/C=C/C(C)=C/C=C/C(C)=C\C=O)C(C)(C)CCC1 | inactive | inactive | inactive |  | inactive |  | inactive | inactive | inactive | inactive
19 | CN1CCN(C2Cc3ccccc3Sc3ccc(Cl)cc32)CC1 (configuration not stated) | inactive | 23.9 µM (active) |  |  | inactive | 21.3 µM (active) | inactive |  | 19 µM (active) | inactive
20 | Nc1ncnc2c1ncn2[C@@H]1O[C@H](COP(=O)(O)O)[C@@H](O)[C@H]1O | inactive | inactive |  | inactive | inactive | inactive |  | inactive | inactive | inactive
21 | CC(=O)Oc1ccc(C2(c3ccc(OC(C)=O)cc3)C(=O)Nc3ccccc32)cc1 | inactive | inactive | inactive | inactive | inactive | inactive | inactive | inactive |  | 
22 | O=C(O)CC(=O)O | inactive | inactive | inactive |  | inactive | inactive | inactive | inactive | inactive | inactive
23 | CC1CCCCN1CCCOC(=O)c1ccc(OC2CCCCC2)cc1 (configuration not stated) | inactive | 26.8 µM (active) | inactive |  | 10.7 µM (active) | inactive | inactive | inactive | inactive | inactive

Row | SMILES | Potency [1] | Potency [2] | Potency [3] | Potency [4] | Potency [5] | Potency [6] | Potency [7] | Potency [8] | Potency [9] | Potency [10]
24 | CCOC(=O)C1=C(C)NC(C)=C(C(=O)OCC)C1c1ccccc1/C=C/C(=O)OC(C)(C)C | inactive | inactive |  | inactive | inactive | inactive | 3.38 µM (active) | inactive |  | inactive
25 | CNCC[C@H](Oc1cccc2ccccc12)c1cccs1 | inactive | 19 µM (active) | 23.9 µM (active) | 23.9 µM (active) |  |  |  |  |  | inactive
26 | CCCCCCS | inactive | inactive | inactive | inactive | inactive | inactive | inactive | inactive |  | inactive
27 | Clc1ccccc1CN1CCc2sccc2C1 | inactive | inactive | inactive |  | inactive | inactive | inactive | inactive |  | inactive
28 | NC(=O)c1nc(-c2cccc(-c3cc(F)ccc3OCC(F)(F)C(F)(F)F)c2)n[nH]1 | inactive | 43.6 µM (active) | inactive |  | inactive | inactive | inactive |  |  | inactive
29 | CCCCCCCCCCOCC(O)CN (configuration not stated) | inactive | 13.4 µM (active) | 16.9 µM (active) | 23.9 µM (active) | 23.9 µM (active) | 26.8 µM (active) |  | 26.8 µM (active) |  | inactive
30 | Brc1ccccc1-c1ccccc1 | inactive | 46.3 µM (active) | inactive | inactive |  |  | inactive |  |  | inactive
31 | CN1[C@@H]2CC[C@@H]1CC(OC(=O)C(CO)c1ccccc1)C2 (some centres not stated) | inactive | inactive | inactive | inactive | inactive | inactive | inactive | inactive |  | inactive
32 | O=C(Nc1ccc(Cl)cc1)Nc1ccc(Cl)c(C(F)(F)F)c1 | inactive | 19 µM (active) |  | 5.35 µM (active) |  | inactive | inactive | inactive |  | inactive
33 | CS(C)(=O)=O | inactive | inactive | inactive | inactive | inactive |  | inactive | inactive |  | inactive
34 | C/C=C/C=N/NC(=O)c1ccncc1 | inactive | inactive | inactive |  | inactive |  | inactive | inactive |  | inactive
35 | C=CC(=O)OCCN(CC)CC | inactive | inactive | inactive | inactive | inactive | inactive | inactive | inactive |  | inactive
36 | CCCCNc1c(C(=O)OCC)c(C)nc2c1cnn2CC | inactive | inactive | inactive | 12 µM (active) | 13.4 µM (active) | inactive | inactive | inactive |  | inactive
37 | O=C(O)CCCCCCC(=O)O | inactive | inactive | inactive | inactive | inactive | inactive | inactive | inactive |  | inactive
38 | Clc1ccc(C(c2ccccc2Cl)C(Cl)Cl)cc1 (configuration not stated) | inactive | inactive | inactive | 38.9 µM (active) and inactive | inactive | inactive | inactive | inactive |  | inactive
39 | NC1(c2ccc(-c3nc4ccn5c(=O)[nH]nc5c4cc3-c3ccccc3)cc2)CCC1 | inactive | 26.8 µM (active) | 23.9 µM (active) | 3.01 µM (active) | 10.7 µM (active) |  | inactive | inactive |  | 
40 | CC(C)=CCCC(C)O (configuration not stated) | inactive | inactive | inactive |  | inactive | inactive | inactive | inactive |  | inactive
41 | CC(=O)Nc1ccc(O)cc1 | inactive | inactive | inactive | inactive | inactive | inactive | inactive | inactive |  | inactive
42 | Cc1ccc(O)cn1 | inactive | inactive | inactive | inactive | inactive | inactive | inactive | inactive |  | inactive
43 | CCc1cccc(CC)c1NC(=O)C(=O)O | inactive | inactive | inactive | inactive | inactive | inactive | inactive | inactive |  | inactive
44 | CCCCCCCC/C=C\CCCCCCCC(=O)OCCOC(=O)CCCCCCC/C=C\CCCCCCCC | inactive | inactive | inactive | inactive | 20.2 µM (active) | inactive | inactive | inactive |  | inactive
45 | CC1=CP(=O)(c2ccccc2)CC1 (configuration not stated) | inactive | inactive | inactive | inactive | inactive | inactive | inactive | inactive |  | inactive
